ALDH1A1 inh – ALDH1A1 (human) enzyme inhibition | P00352 | Purified ALDH1A1, NADH fluorescence, propionaldehyde substrate | Potency, µM (doses to about 75.3 µM), for the others: top-dose activity, negative = inhibition, actives largely listed as inhibitors | 7.3% of 220,000 active | AID 1030; active means well fitted inhibition curve with a large enough effect, not every such curve was filed as active; inconclusive means small, poorly fitted or top-dose-only effect, or another doubt; inactive means no such curve, though single readings can be large or run the other way;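 further: potency means the concentration at half of the fitted maximal effect; plate controls were no enzyme wells and a reference inhibitor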
GLA inh pH 4.5 – inhibitors of human alpha-galactosidase A at pH 4.5; purified enzyme, 4-MU-alpha-Gal fluorescence, pH 4.5; activity change, negative = inhibition, % at 105 µM; 230,000 tested, under 10 active; AID 1467;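 further: 0% = full activity with enzyme and -100% = basal without enzyme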
HPGD inh – HPGD (human) dehydrogenase inhibition. P15428. Potency, µM, inactives show at the highest dose activity change, negative = inhibition, usual class: inhibitors. purified HPGD, NADH fluorescence kinetic, PGE2 substrate. 4.3% of 150,000 active; active means well fitted inhibition curve with a large enough effect, not every such curve was filed as active; inconclusive means small, poorly fitted or top-dose-only effect, or another doubt; inactive means no such curve, though single readings can be large or run the other way; further: potency means the concentration at half of the fitted maximal effect
Target sequence (P15428 whole entry, looked up): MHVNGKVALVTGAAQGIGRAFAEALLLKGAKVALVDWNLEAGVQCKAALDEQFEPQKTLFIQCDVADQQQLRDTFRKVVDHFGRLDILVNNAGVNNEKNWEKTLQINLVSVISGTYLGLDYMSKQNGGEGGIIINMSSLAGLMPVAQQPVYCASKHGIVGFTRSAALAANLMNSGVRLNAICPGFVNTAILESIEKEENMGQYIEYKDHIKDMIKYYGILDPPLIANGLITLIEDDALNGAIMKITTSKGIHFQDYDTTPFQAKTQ
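20 nM HPGD preincubated 15 min at room temperature with compound in 50 mM Tris-HCl pH 8, 0.01% Tween 20. Started with 1 mM NAD+ and 30 uM prostaglandin E2; NADH fluorescence (360/450 nm) read 5 times over 30-s intervals, last minus first.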
PNC inhibitor – perinucleolar compartment assembly inhibition | PC3M PTB-GFP, PNC prevalence imaging, 16 h; hits give low values | activity change (PNC), negative = inhibition, % at 10 µM | 3.1% of 140,000 active | AID 2417;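 active means readout at or below -70, meaning at least 70% loss of cells showing the perinucleolar compartment, a nuclear body marking cancer cells; inconclusive means readout between -30 and a set limit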;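 further: plate controls were DMSO wells for no effect and camptothecin positive control wells for full effect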
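Read-out is percentage of cells bearing a perinucleolar compartment, from automated 20x imaging of fixed, Hoechst-stained PC3M PTB-GFP cells. Cells were seeded 4 h, then exposed 16 h to compound (23 nl of library stock) in duplicate plates.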
12-hLO inh – blocks human 12-lipoxygenase activity; P18054; purified 12-hLO, xylenol orange hydroperoxide absorbance; Potency, µM (highest dose often 57.1 µM), without a hit: at the highest dose activity change, negative = inhibition, usual class: inhibitors; 0.12% of 150,000 active; further: potency means the concentration at half of the fitted maximal effect; nearly all actives have a fitted effect of over 55% in size
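Purified human 12hLO (150 nM final) was preincubated with compounds for 15 min at room temperature in 25 mM Hepes pH 7.0, 0.01% Triton X-100, then reacted with 40 uM arachidonic acid for 30 min. Hydroperoxide was detected with ferrous iron/xylenol orange.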
aGal spleen mod – inhibitors or activators of human alpha-galactosidase in spleen homogenate | Potency, µM (top dose mostly 80 µM), without a hit: at the highest dose activity change, negative = inhibition, usual class: inhibitors | 0.008% of 240,000 active | P06280 | human spleen homogenate, 4MU-alpha-Gal fluorescence, 40 min | AID 2107;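 further: potency means the concentration at half of the fitted maximal effect; 0% = enzyme with vehicle and -100% = no enzyme basal signal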
Target sequence (P06280 32-429 limits assumed): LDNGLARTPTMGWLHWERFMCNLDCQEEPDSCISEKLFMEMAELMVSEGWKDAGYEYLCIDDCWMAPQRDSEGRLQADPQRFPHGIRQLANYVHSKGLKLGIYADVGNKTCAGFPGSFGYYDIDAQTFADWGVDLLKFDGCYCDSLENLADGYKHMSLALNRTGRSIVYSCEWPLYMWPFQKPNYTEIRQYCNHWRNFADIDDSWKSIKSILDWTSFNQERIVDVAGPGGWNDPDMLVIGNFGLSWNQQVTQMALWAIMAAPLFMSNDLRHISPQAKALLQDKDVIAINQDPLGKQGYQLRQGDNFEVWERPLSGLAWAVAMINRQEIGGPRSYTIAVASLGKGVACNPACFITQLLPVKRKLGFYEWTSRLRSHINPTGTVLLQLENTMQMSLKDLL
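qHTS titration in buffer at pH 5.0. Alpha-galactosidase activity in spleen homogenate was measured via 4-methylumbelliferone release from 1 mM fluorogenic substrate after 40 min at 37C and a pH 10 stop. AC50 came from Hill fits of control-normalized data.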
* = called active by the depositor; ? = inconclusive; · = no result given; [ ] = another dose, or the depositor's remark. Most compounds without a hit are left out; they make up all but 10% or so of the library. Unless noted, the call rests on the fitted dose curve; in most records, active means well fitted curve in the direction sought with a large enough effect; inconclusive means small, poorly fitted or top-dose-only effect, or another doubt; inactive means no such curve, though single readings can be large; an effect the other way counts as inactive or inconclusive. Unless noted, on the % scale 0 is the no-effect control and ±100 the full control effect.

SMILES | ALDH1A1 inh | GLA inh pH 4.5 | HPGD inh | PNC inhibitor | 12-hLO inh | aGal spleen mod
Cn1nc(-c2ccc(C(=O)N3CCN(Cc4ccccc4)CC3)cc2)c2ccccc2c1=O | -37% | -12 | 16µM* | 4 | 5% | -16%
Cc1nonc1NC(=O)CSc1nnc(-c2ccoc2C)n1-c1cccc(Cl)c1 | 10µM* | -5 | -9% | ? | -7% | -17%
O=C(CSc1nc2ccccc2c(=O)[nH]1)c1ccc(O)cc1O | ? | -3 | · | · | · | 4%
CCCCc1nnc(SCCSc2nnc(CCCC)n2N)n1N | 18µM* | 1 | -12% | 8 | 4% | -4%
Cc1cccc(NC(=S)NCCc2ccccc2)n1 | ? | 0 | · | · | · | 1%
O=C(N/N=C/c1c(Nc2cccc(C(F)(F)F)c2)nc2ccccn2c1=O)c1ccccc1[N+](=O)[O-] | 8% | 1 | -15% | -113* | 5% | 6%
Cc1nc(C(C)NC(=O)CCc2nnc(-c3ccsc3)o2)cs1 (stereo not drawn) | 1% | 3 | · | · | · | -4%
S=c1nc(-c2ccccc2Br)[nH][nH]1 | 10µM* | -4 | 13µM* | ? | -7% | 5%
CCN(CC)CC[n+]1ccc2c(C)c3[nH]c4ccccc4c3c(C)c2c1 | 2%[13.5 µM] | · | -6% | · | 9%[11.4 µM] | ·
CC1(C)CC(=O)C(C(C2=C(O)CC(C)(C)CC2=O)c2ccc([N+](=O)[O-])cc2)C(=O)C1 (stereo not drawn) | ? | -5 | · | ? | -5% | -3%
CCCn1c2ccccc2c2nnc(SCC(=O)Nc3nnc(CC(=O)OCC)s3)nc21 | -7% | 8 | -8% | 20 | -2% | -9%
O=C(N/N=C/c1ccc(N2CCOCC2)s1)c1ccccc1Cl | 16µM* | -12 | · | · | · | 0%
COc1cccc(-c2cc(C(=O)N3CC4(C)CC3CC(C)(C)C4)no2)c1 (stereo not drawn) | 13µM* | -4 | -17% | ? | -14% | -3%
CCOc1ccc(N2C(=O)CC(SCC(=O)O)C2=O)cc1 (stereo not drawn) | ? | 3 | · | · | · | -3%
Cc1ccc(C(C(=O)NCc2ccco2)N(C(=O)Cc2cccs2)c2cccnc2)cc1 (stereo not drawn) | -5% | 10 | · | · | · | 0%
O=C(CCNc1ccc(F)cc1)c1cc2ccccc2o1 | 0.1µM* | 1 | · | · | · | -6%
O=C(CSc1nnc(COc2cccc3cccnc23)o1)N1CCN(C(=O)c2ccco2)CC1 | -3% | -5 | -15% | -100* | 2% | -2%
C=CCn1cc(C(=O)NCC2CCCO2)c(=O)c2cc(S(=O)(=O)N3CCCCCC3)ccc21 (stereo not drawn) | 13µM* | -1 | -11% | -2 | -2% | -7%
O=c1c(C/C=C/c2ccccc2)c(O)ccn1CCc1c[nH]c2ccccc12 | 40µM* | -3 | · | · | · | 0%
Cc1cccc(-c2cc(=O)c3cc(Br)ccc3o2)c1 | -1% | 2 | -9% | · | -1% | 0%
Cc1ccsc1/C=C1\SC(N)=NC1=O | 23% | -5 | -26% | 57 | -7% | -15%
Cc1ccc2ncccc2c1NC(=S)NC(=O)c1ccccc1 | ? | -10 | · | · | · | 9%
O=C(Nc1ccccc1)C1=C(O)CC(c2ccc(Cl)cc2)N2CCN=C12 (stereo not drawn) | 14µM* | -12 | -3% | ? | -1% | -4%
Cc1c(SCCO)c(=O)[nH]c2cc3c(cc12)OCO3 | ? | 23 | ? | 26 | 1% | ?
Cn1c(=O)c2c(nc(N3CCN(c4ccccn4)CC3)n2Cc2ccccc2Cl)n(C)c1=O | 1.1µM* | -8 | -12% | 83 | 2% | -8%
SMILES | ALDH1A1 inh | GLA inh pH 4.5 | HPGD inh | PNC inhibitor | 12-hLO inh | aGal spleen mod
COc1cccc(C=Nc2cccnc2)c1O | -3% | 4 | -22% | 11 | -2% | -8%
CCOC(=O)Cn1c2ccccc2n2nc(CCC(=O)O)c(=O)nc12 | ? | 3 | · | · | · | 1%
C/C(=N/NC(=O)c1cccc(C)c1)c1c(O)cc(C)oc1=O | 32µM* | 0 | -25% | -100* | -3% | -3%
CCc1cccc2c(C(=O)COC(=O)C3=NNC(=O)CC3)c[nH]c12 | 13% | 8 | · | · | · | -1%
COc1cccc(-n2nnnc2SCC(=O)Nc2nc3c(s2)CCCC3)c1 | ? | -3 | 25µM* | ? | -3% | -5%
COc1ccc(N2CC(C(=O)N/N=C/c3cc([N+](=O)[O-])ccc3O)CC2=O)cc1 (stereo not drawn) | ? | -6 | · | · | · | -6%
O=C1NC(c2ccccc2OC(F)F)Oc2ccccc21 (stereo not drawn) | ? | 5 | · | · | · | 0%
COCCNCCCCOc1ccc(C)cc1[N+](=O)[O-] | 2.8µM* | -1 | -8% | ? | -3% | 7%
CC(C)CCNC(=O)c1ccc2c(c1)ncn2C1CCCC1 | ? | 2[21.1 µM] | · | · | · | 0%
O=C(CCSCc1cccc(Cl)c1)NCCc1ccccc1 | ? | 7 | 8.9µM* | 29 | -7% | -3%
Cc1cccc(C)c1NC(=O)N1CCN(C2CCCCC2)CC1 | 3% | -6 | -12% | 28 | 3% | 0%
CSc1ncccc1C(=O)N1CCCC(CCC(=O)NCc2ccc(F)c(F)c2)C1 (stereo not drawn) | -1% | 3 | · | · | · | 13%
O=C(CSc1nc2ccccc2nc1SCC(=O)N1CCOCC1)N1CCOCC1 | 3% | -9 | -20% | ? | 2% | 4%
O=C1CSC2(C(=O)N3CCCc4cccc2c43)N1c1cccc(C(F)(F)F)c1 (stereo not drawn) | ? | -20 | -4% | 52 | 3% | -8%
CC(C)(C)c1nc(S(=O)(=O)c2ccc(Cl)cc2)c(N2CCOCC2)o1 | 18µM* | ? | -13% | 41 | -3% | 15%
O=C(O)c1ccc(CO)o1 | 13% | · | -4% | · | 2% | 3%
CCOC(=O)CSC1=C(C#N)C(=O)NC(c2ccc(OC)cc2)S1 (stereo not drawn) | 20µM* | 8 | -16% | 11 | ? | 9%
Cc1nccn1-c1cc(C(C)(C)C)nc2c(-c3ccccc3)cnn12 | 4% | -10 | -17% | -22 | 0% | 5%
S=c1[nH]c2cc(Cl)ccc2s1 | 2.8µM* | 0 | 28µM* | 47 | -2% | -2%
